# About 79,000 compounds went through this panel and 15% of them were active in at least one assay; those are over-represented in the sample as a whole. Unmarked numbers belong to inactive results. Calls of active or inactive are those of the source. No stated cut-off is given here; in the data, active means growth inhibition above about 70%; inactive means the rest.
# What was measured:
# [1] = NCI Yeast Anticancer Drug Screen. Data for the rad50 strain (AID 155);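 further: 0% = growth of vehicle-only cultures of the same strain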; conditions: S. cerevisiae rad50 strain growth inhibition, hits give high values
# Method in brief: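 Inhibition values express reduced yeast growth in compound-treated cultures relative to vehicle-treated controls.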
# [2] = NCI Yeast Anticancer Drug Screen. Data for the mec2-1 strain (AID 157); conditions: S. cerevisiae mec2-1 strain, hits give high values
# Method in brief: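 Mutant yeast (mec2-1) grown with compound; growth inhibition relative to vehicle control reported.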
# [3] = NCI Yeast Anticancer Drug Screen. Data for the sgs1 mgt1 strain (AID 161);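 further: 0% = growth of cultures given vehicle only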; conditions: S. cerevisiae sgs1 mgt1 strain, hits give high values
# Method in brief: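 This yeast growth screen uses a strain with defined DNA-repair lesions; compound-treated growth is compared with vehicle-treated growth.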
# [4] = NCI Yeast Anticancer Drug Screen. Data for the cln2 rad14 strain (AID 165);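 further: 0% = growth equal to vehicle treated cultures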; conditions: S. cerevisiae cln2 rad14 strain, hits give high values
# Method in brief: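 Readout is yeast growth inhibition versus vehicle-treated controls, using a strain with cln2 and rad14 alterations exposed to compound.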
# [5] = NCI Yeast Anticancer Drug Screen. Data for the bub3 strain (AID 167); conditions: S. cerevisiae bub3 mutant strain, hits give high values
# Method in brief: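 Steps: expose the mutant yeast strain to compound; grow alongside vehicle-treated cultures; measure growth; express inhibition against the vehicle cultures.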
# [6] = NCI Yeast Anticancer Drug Screen. Data for the mlh1 rad18 strain (AID 175); conditions: S. cerevisiae mlh1 rad18 strain growth inhibition, hits give high values
# Method in brief: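 Genetically defined yeast (DNA repair-deficient) exposed to compounds; growth inhibition determined relative to vehicle.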
# [7] = at 5.0 µM (retest, dose inferred, filed as 0.5)
# [8] = at 50.0 µM (retest, dose inferred, filed as 5.0)
SMILES,"growth inhibition [1, 7]","growth inhibition [1, 8]",growth inhibition ([1]; at 50.0 µM),"growth inhibition [2, 7]","growth inhibition [2, 8]",growth inhibition ([2]; at 50.0 µM),"growth inhibition [3, 7]","growth inhibition [3, 8]",growth inhibition ([3]; at 50.0 µM),"growth inhibition [4, 7]","growth inhibition [4, 8]",growth inhibition ([4]; at 50.0 µM),"growth inhibition [5, 7]","growth inhibition [5, 8]",growth inhibition ([5]; at 50.0 µM),"growth inhibition [6, 7]","growth inhibition [6, 8]",growth inhibition ([6]; at 50.0 µM)
S=P(Nc1ccc(Cl)cc1)(Nc1ccc(Cl)cc1)c1ccccc1,45%,90% (active),97.8% (active),20%,33%,99.2% (active),18%,65%,97.1% (active),37%,89% (active),95.6% (active),38%,86% (active),99.1% (active),53%,95% (active),99% (active)
CC/C=C/c1cc2c(cc1O)CCC1C2CC[C@@]2(C)C1CC[C@@H]2O (stereo partly drawn),-16%,98% (active),78% (active),-15%,98% (active),81.7% (active),-23%,97% (active),88.6% (active),-24%,98% (active),88.7% (active),-23%,98% (active),88.5% (active),,,
Cc1cc[n+](C2C(=O)c3ccccc3C(=O)C2Nc2cc(Cl)ccc2Cl)cc1 (stereo not drawn),19%,96% (active),96.8% (active),11%,98% (active),98.8% (active),11%,99% (active),78.9% (active),5%,95% (active),66.2%,15%,98% (active),98.5% (active),12%,98% (active),94.5% (active)
c1cs[c]([Hg][c]2cccs2)c1,99% (active),98% (active),99.7% (active),99% (active),76% (active),99.5% (active),100% (active),97% (active),99.6% (active),97% (active),97% (active),98% (active),100% (active),98% (active),99.5% (active),,,
CC(=O)c1ccc([As]=O)cc1 (stereo not drawn),16%,100% (active),99.8% (active),19%,100% (active),99.8% (active),13%,99% (active),99.8% (active),-9%,99% (active),99.4% (active),-8%,100% (active),99.5% (active),14%,100% (active),99.5% (active)
COS(=O)(=O)c1ccccc1,8%,-2%,-2.5%,0%,-2%,-2.4%,-4%,4%,11.6%,7%,-4%,-16.8%,1%,39%,-4.55%,8%,-1%,10.3%
CC(=O)[C-](I)C(C)=O.CC(=O)[C-](I)C(C)=O.CC(=O)[C-](I)C(C)=O.[Ru+3],-6%,90% (active),48.2%,14%,95% (active),90.5% (active),5%,89% (active),35.8%,26%,85% (active),7.45%,18%,90% (active),-1.95%,32%,96% (active),53.5%
O=C1OCC2CC3C4C=CC(C4)C3C12 (stereo not drawn),40%,99% (active),99.2% (active),47%,100% (active),99.5% (active),69%,99% (active),99.4% (active),4%,99% (active),99% (active),20%,99% (active),99.4% (active),77% (active),99% (active),99.2% (active)
O=[N+]([O-])c1ccc(NP(=S)(Nc2ccc([N+](=O)[O-])cc2)c2ccccc2)cc1,28%,91% (active),93% (active),38%,94% (active),95.6% (active),6%,89% (active),91.5% (active),56%,88% (active),90.8% (active),64%,90% (active),95% (active),,,
CCC1CN1P(=O)(Oc1ccccc1)N1CC1CC (stereo not drawn),-2%,15%,-5.7%,-1%,-42%,-17.2%,-1%,2%,-14.8%,-11%,-7%,-16.4%,7%,52%,57.5%,,,
